Among the data in PubChem BioAssay (EPA / NIEHS) are outcome and AC50 values, retold here.

Each structure is given as a SMILES string. Inconclusive results are not listed. Active and inactive are the calls of the source. The calls were made as follows, unless noted: active = hit-call score of the fitted dose curve at least 0.9, where 1 is the maximum; inactive = score below 0.9.

Read-out in experiment [1]: Interleukin-1 alpha (IL1a), IL1A (gene 3552)
In words: BSK_LPS_IL1a: BioMAP Diversity Plus: LPS Assay for Interleukin-1 alpha (IL1a) Biomarker Activity (AID 2283080). The note with it: primary human HUVEC with PBMC; actives raise or lower the signal. The gist of the method: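 Measured: IL-1 alpha via ELISA at 24 h in LPS-activated human umbilical vein endothelium–PBMC co-culture. Baseline: DMSO, bidirectional fitting.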

Experiment [2] can be described thus: BSK_LPS_PGE2: BioMAP Diversity Plus: LPS Assay for Prostaglandin E2 (PGE2) Biomarker Activity (AID 2283082). The note with it: primary human HUVEC with PBMC; actives raise or lower the signal. The gist of the method: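 Endpoint derived from bidirectional curve fitting versus DMSO of ELISA-measured PGE2 in LPS-stimulated human primary vascular co-culture (HUVEC with PBMC) harvested at 24 h.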

Read-out in experiment [3]: Macrophage colony-stimulating factor (MCSF), CSF1 (gene 1435)
Kind of experiment: BSK_LPS_MCSF: BioMAP Diversity Plus: LPS Assay for Macrophage colony-stimulating factor (MCSF) Biomarker Activity (AID 2283083). As to conditions: primary human HUVEC with PBMC; actives raise or lower the signal. The essentials: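 Compound is added to a human vascular primary co-culture of umbilical vein endothelium and blood mononuclear cells. After 24 h, M-CSF is quantified by ELISA. Signal changes are fitted in both directions against DMSO.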

Read-out in experiment [4]: Tissue Factor, F3 (gene 2152)
In words: BSK_LPS_TissueFactor: BioMAP Diversity Plus: LPS Assay for Tissue Factor Biomarker Activity (AID 2283084). The note with it: primary human HUVEC with PBMC; actives raise or lower the signal. The gist of the method:
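In this co-culture system of umbilical vein endothelium with PBMC, stimulated with LPS, cell-surface CD142 is detected by ELISA at 24 h. Endpoint values derive from bidirectional fitting, DMSO serving as baseline.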

Read-out in experiment [5]: Tumor necrosis factor (Homo sapiens) (UniProt P01375)
In words: BSK_LPS_TNFa: BioMAP Diversity Plus: LPS Assay for Tumour Necrosis Factor alpha (TNFa) Biomarker Activity (AID 2283085). As to conditions: primary human HUVEC with PBMC; actives raise or lower the signal. The gist of the method:
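Primary human vascular co-culture of HUVEC and PBMC; TNFa ELISA 24 h after treatment, analysed as increase or decrease relative to DMSO control.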

Read-out in experiment [6]: Vascular cell adhesion molecule 1 (VCAM1), VCAM1 (gene 7412)
In words: BSK_LPS_VCAM1: BioMAP Diversity Plus: LPS Assay for Vascular cell adhesion molecule 1 (VCAM1) Biomarker Activity (AID 2283086). As to conditions: primary human HUVEC with PBMC; actives raise or lower the signal. The gist of the method: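 Primary human vascular co-culture (umbilical vein endothelium plus PBMC) stimulated with LPS received chemical; 24 h later VCAM-1 was read by ELISA. Overt cytotoxicity was assessed by sulforhodamine B staining of parallel cultures at the same time point.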

Read-out in the next experiment: CD38, CD38 (gene 952)
Kind of experiment: BSK_SAg_CD38: BioMAP Diversity Plus: SAg Assay for CD38 Biomarker Activity (AID 2283087). As to conditions: primary human HUVEC with PBMC; actives raise or lower the signal. The gist of the method:
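Fluorescence ELISA of cell-surface CD38 served as the read-out, with either increase or decrease fitted against DMSO controls. Cells were a human umbilical vein endothelium plus PBMC co-culture under SEB/TSST-1 stimulation, measured 24 h after dosing.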

Read-out in another experiment: CD40, CD40 (gene 958)
In words: BSK_SAg_CD40: BioMAP Diversity Plus: SAg Assay for CD40 Biomarker Activity (AID 2283088). As to conditions: primary human HUVEC with PBMC; actives raise or lower the signal. The essentials:
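Fluorescence ELISA read-out of CD40 from umbilical vein endothelium plus peripheral blood mononuclear cells, sampled 24 h after dosing. Values come from bidirectional curve fitting with DMSO as baseline.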

Read-out in a further experiment: CD69, CD69 (gene 969)
In words: BSK_SAg_CD69: BioMAP Diversity Plus: SAg Assay for CD69 Biomarker Activity (AID 2283089). As to conditions: primary human HUVEC with PBMC; actives raise or lower the signal. The gist of the method:
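HUVEC co-cultured with PBMC were dosed with chemical, and CD69 was measured by ELISA with fluorescence read-out 24 h later. Bidirectional curve fitting used DMSO as negative control and activity baseline.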

Read-out in experiment [7]: Monocyte Chemoattractant Protein-1 (MCP1), CCL2 (gene 6347)
Kind of experiment: BSK_SAg_MCP1: BioMAP Diversity Plus: SAg Assay for Monocyte Chemoattractant Protein-1 (MCP1) Biomarker Activity (AID 2283090). The note with it: primary human HUVEC with PBMC; actives raise or lower the signal. The gist of the method:
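MCP-1 levels in the endothelial–PBMC SAg co-culture were quantified by ELISA at 24 h post-dosing; both increases and decreases versus DMSO scored. Cytotoxicity monitored by SRB total protein in parallel cultures.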

Read-out in experiment [8]: E-selectin (Homo sapiens) (UniProt P16581)
Kind of experiment: BSK_SAg_Eselectin: BioMAP Diversity Plus: SAg Assay for Eselectin Biomarker Activity (AID 2283091). The note with it: primary human HUVEC with PBMC; actives raise or lower the signal. The gist of the method:
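Primary human endothelial cells and peripheral blood mononuclear cells were co-cultured and exposed to chemical for 24 hours. E-selectin levels were then quantified by ELISA, with bidirectional curve fitting normalised to DMSO controls.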

Read-out in experiment [9]: Monokine induced gamma interferon (MIG), CXCL9 (gene 4283)
In words: BSK_SAg_MIG: BioMAP Diversity Plus: SAg Assay for Monokine induced gamma interferon (MIG) Biomarker Activity (AID 2283092). The note with it: primary human HUVEC with PBMC; actives raise or lower the signal. The essentials:
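HUVEC plus human PBMC co-culture, chemicals dosed and MIG (CXCL9) quantified by ELISA at 24 h. Bidirectional curve fitting against DMSO as negative control and baseline, so both gain and loss of signal count as activity.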

The nature of experiment [10]: BSK_SAg_PBMCCytotoxicity: PBMC Cytotoxicity Assessment in the BioMAP Diversity Plus: SAg Assay (AID 2283093).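 Also: PBMC viability measured as Alamar Blue reduction fluorescence at 546/580 nm; fitted both ways against DMSO so a hit may be loss or gain of signal.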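 As to AC50: PBMC superantigen activated with SEB plus TSST-1 one hour after compound addition.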 The note with it: primary human HUVEC with PBMC. The essentials:
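Compound added to 75,000 PBMC/well for 1 h; SEB and TSST-1 then added at 20 ng/mL final each; 90 h incubation; Alamar Blue 6 h; read 546/580 nm ex/em. Activity fitted bidirectionally relative to DMSO baseline.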

Read-out in experiment [11]: Interleukin-8 (IL8), CXCL8 (gene 3576)
In words: BSK_SAg_IL8: BioMAP Diversity Plus: SAg Assay for Interleukin-8 (IL8) Biomarker Activity (AID 2283094). The note with it: primary human HUVEC with PBMC; actives raise or lower the signal. The gist of the method: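 In this co-culture of human umbilical vein endothelium with peripheral blood mononuclear cells, IL-8 is assayed by ELISA at 24 h. DMSO serves as baseline for bidirectional curve fitting.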

Experiment [12] in a line: BSK_SAg_Proliferation: Cell Proliferation Assessment in the BioMAP Diversity Plus: SAg Assay (AID 2283095).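 Also: relative cell number as total protein by SRB absorbance in sub-confluent culture.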 The note with it: primary human HUVEC with PBMC. The gist of the method: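 Readout is SRB-stained protein (560 nm) in a primary human HUVEC and PBMC co-culture; sub-confluent cultures are read at 96 h. Activity is fitted bidirectionally using DMSO as baseline.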

A short description of experiment [13]: BSK_SAg_SRB: Viability Assessment in the BioMAP Diversity Plus: SAg Assay (AID 2283096).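 Also: cells read one day after compound addition; hits may be either gain or loss of signal compared with DMSO.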 The note with it: primary human HUVEC with PBMC. The essentials:
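Total protein by sulforhodamine B staining, 24 h after dosing, in HUVEC–PBMC co-culture; DMSO-referenced bidirectional fitting.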

Experiment [14] addresses human CYP19A1, CYP19A1 (gene 1588) (UniProt P11511). In words: NVS_ADME_hCYP19A1: NovaScreen (NVS) CYP450-related Enzyme Activity (ADME) Assay for human CYP19A1 (AID 2283098; active = hit-call score of the fitted dose curve at least 0.9, where 1 is the maximum). The essentials: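 Biochem, cell-free; recombinant enzyme + specific substrate; fluorescence intensity at 0.5 h post-dose; 10 uM duplicate primary, conc. series for actives; acetonitrile = negative control/baseline; positive and negative controls on every plate.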

The target in experiment [15] is human CYP1A1, CYP1A1 (gene 1543) (UniProt P04798). In words: NVS_ADME_hCYP1A1: NovaScreen (NVS) CYP450-related Enzyme Activity (ADME) Assay for human CYP1A1 (AID 2283100; active = hit-call score of the fitted dose curve at least 0.9, where 1 is the maximum). The essentials:
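Compounds first went through duplicate single-concentration testing at 10 uM against purified CYP1A1. Those passing a threshold such as 30% inhibition entered singleton dose-response, highest concentration 20 uM. Signal was fluorescence measured after 1 hour.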

Sequence of E-selectin (Homo sapiens) (P16581 whole entry, looked up): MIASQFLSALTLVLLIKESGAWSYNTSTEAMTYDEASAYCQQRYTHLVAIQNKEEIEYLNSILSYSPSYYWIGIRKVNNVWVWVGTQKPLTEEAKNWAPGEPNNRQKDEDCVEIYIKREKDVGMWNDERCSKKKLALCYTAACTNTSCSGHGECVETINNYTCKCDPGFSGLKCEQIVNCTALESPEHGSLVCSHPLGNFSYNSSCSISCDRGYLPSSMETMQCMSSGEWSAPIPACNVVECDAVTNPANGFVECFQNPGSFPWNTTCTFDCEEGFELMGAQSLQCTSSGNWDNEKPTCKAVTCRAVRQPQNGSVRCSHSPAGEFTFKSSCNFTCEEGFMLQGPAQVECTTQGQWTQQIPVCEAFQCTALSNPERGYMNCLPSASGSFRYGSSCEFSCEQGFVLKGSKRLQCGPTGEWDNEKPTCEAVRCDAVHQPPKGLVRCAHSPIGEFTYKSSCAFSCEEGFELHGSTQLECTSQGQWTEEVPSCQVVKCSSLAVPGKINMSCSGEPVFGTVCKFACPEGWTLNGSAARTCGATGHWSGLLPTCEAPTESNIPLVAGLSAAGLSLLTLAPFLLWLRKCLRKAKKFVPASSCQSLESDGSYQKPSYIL
Sequence of Tumor necrosis factor (Homo sapiens) (P01375 whole entry, looked up): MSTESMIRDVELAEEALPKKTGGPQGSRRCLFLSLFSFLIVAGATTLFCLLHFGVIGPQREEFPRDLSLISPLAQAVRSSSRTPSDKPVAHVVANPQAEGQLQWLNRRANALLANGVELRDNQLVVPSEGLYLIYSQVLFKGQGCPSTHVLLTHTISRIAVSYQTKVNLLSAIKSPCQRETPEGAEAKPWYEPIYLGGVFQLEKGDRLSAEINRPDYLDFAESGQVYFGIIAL
Sequence of human CYP19A1, CYP19A1 (gene 1588) (P11511 whole entry, looked up): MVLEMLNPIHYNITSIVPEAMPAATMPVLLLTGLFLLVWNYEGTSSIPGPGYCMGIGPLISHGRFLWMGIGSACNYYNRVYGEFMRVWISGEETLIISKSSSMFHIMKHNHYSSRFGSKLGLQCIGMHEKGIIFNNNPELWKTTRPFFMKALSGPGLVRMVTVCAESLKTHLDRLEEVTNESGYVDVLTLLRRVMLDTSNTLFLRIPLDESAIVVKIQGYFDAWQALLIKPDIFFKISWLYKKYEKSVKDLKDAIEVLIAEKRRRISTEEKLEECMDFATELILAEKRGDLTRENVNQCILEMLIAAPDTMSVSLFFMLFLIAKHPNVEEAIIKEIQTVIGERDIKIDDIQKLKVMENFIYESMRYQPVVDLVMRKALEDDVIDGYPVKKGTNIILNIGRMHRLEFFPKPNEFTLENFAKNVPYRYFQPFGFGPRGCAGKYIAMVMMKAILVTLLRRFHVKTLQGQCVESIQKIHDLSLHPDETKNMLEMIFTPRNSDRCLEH
Sequence of human CYP1A1, CYP1A1 (gene 1543) (P04798 whole entry, looked up): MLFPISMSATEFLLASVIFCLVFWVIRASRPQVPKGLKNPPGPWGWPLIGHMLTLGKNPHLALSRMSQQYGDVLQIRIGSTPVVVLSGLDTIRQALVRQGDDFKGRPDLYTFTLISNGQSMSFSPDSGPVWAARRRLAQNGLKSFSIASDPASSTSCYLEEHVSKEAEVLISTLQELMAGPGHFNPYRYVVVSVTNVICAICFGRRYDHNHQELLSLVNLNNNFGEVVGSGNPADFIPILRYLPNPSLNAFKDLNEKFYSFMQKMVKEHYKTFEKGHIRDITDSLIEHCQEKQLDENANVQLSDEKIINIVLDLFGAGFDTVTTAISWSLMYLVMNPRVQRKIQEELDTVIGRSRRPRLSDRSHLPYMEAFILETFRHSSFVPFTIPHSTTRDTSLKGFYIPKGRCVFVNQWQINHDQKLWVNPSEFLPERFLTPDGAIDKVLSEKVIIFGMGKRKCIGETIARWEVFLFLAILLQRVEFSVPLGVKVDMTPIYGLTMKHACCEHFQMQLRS

Turning to `CC(C)Nc1nc(Cl)nc(NC(C)C)n1`, the outcome is “inactive” in experiment [1]; “inactive” in experiment [2]; “inactive” in experiment [3]; “inactive” in [4]; “inactive” in experiment [6]; “inactive” with CD38, CD38 (gene 952). For the same molecule, the outcome with CD40, CD40 (gene 958) is “inactive”; with CD69, CD69 (gene 969), “inactive”; in experiment [7], “inactive”; in [9], “inactive”; in experiment [10] it was “inactive”; in experiment [11], “inactive”. Further, the result in [12] and in [13] was inactive. Further, the AC50 is 7.35 µM (active) in experiment [5] and 4.2 µM (active) in experiment [8].

In the case of `N#Cc1c(Cl)cccc1Cl`, the result in [1], in experiment [2], in experiment [3], in experiment [4], in experiment [5] and in experiment [6] was inactive. For the same molecule, the outcome in the experiment with CD38, CD38 (gene 952) was “inactive”; with CD40, CD40 (gene 958), “inactive”; with CD69, CD69 (gene 969), “inactive”; in [7], “inactive”; in experiment [8] it was “inactive”; in [9] it was “inactive”. For the same molecule, the result in experiment [10], in [11], in [12] and in experiment [13] was inactive.

As to `COc1cc(Cl)c(OC)cc1Cl`, the result in experiment [1], in experiment [2], in [3], in [4], in [5] and in experiment [6] was inactive. In addition, the outcome in the experiment with CD38, CD38 (gene 952) was “inactive”; in the experiment with CD40, CD40 (gene 958) it was “inactive”; with CD69, CD69 (gene 969) it was “inactive”; in experiment [7], “inactive”; in [8] it was “inactive”; in experiment [9], “inactive”. The outcome in experiment [10], in [11], in [12] and in [13] was inactive.

For `CC(C)NC(=O)N1CC(=O)N(c2cc(Cl)cc(Cl)c2)C1=O`, the outcome in experiment [1], in experiment [2], in experiment [3], in experiment [4], in [5] and in experiment [6] was inactive. Moreover, the outcome with CD38, CD38 (gene 952) is “inactive”; in the experiment with CD40, CD40 (gene 958), “inactive”; with CD69, CD69 (gene 969), “inactive”; in experiment [7], “inactive”; in experiment [8] it was “inactive”; in experiment [9] it was “inactive”. Besides, the outcome in [10], in experiment [11], in experiment [12], in experiment [13] and in experiment [14] was inactive. For the same molecule, the AC50 in experiment [15] is 5.48 µM (active).

As to `Nc1c(Cl)c(F)nc(OCC(=O)O)c1Cl`, the outcome in [1] is “inactive”; in experiment [2], “inactive”; in [3] it was “inactive”; in [5], “inactive”; in experiment [6] it was “inactive”; with CD38, CD38 (gene 952) it was “inactive”. The outcome was “inactive” in the experiment with CD40, CD40 (gene 958); “inactive” in the experiment with CD69, CD69 (gene 969); “inactive” in [7]; “inactive” in [8]; “inactive” in [9]; “inactive” in experiment [10]. Besides, the outcome in experiment [11], in experiment [12] and in experiment [13] was inactive. Besides, the AC50 in [4] is 5.36 µM (active).

`CCCN(CC)CC1COC2(CCC(C(C)(C)C)CC2)O1` (stereo not drawn): the outcome in [1], in [2], in [3], in [4], in experiment [5] and in experiment [6] was inactive. Also, the outcome is “inactive” with CD40, CD40 (gene 958); “inactive” with CD69, CD69 (gene 969); “inactive” in experiment [7]; “inactive” in [9]; “inactive” in experiment [13]. Further, the AC50 in the experiment with CD38, CD38 (gene 952) is 14.7 µM (active); in experiment [8], 12.9 µM (active); in experiment [10] it was 12.2 µM (active); in [11], 12.1 µM (active); in experiment [12] it was 6.99 µM (active).

In general, AC50 refers to the concentration giving half of the maximal activity seen.
